The values that follow come from PubChem BioAssay (NCATS).

Inconclusive results are not listed. Unmarked numbers belong to inactive results. Active and inactive are the calls of the source. Unless noted, calls follow the shape of the full dose curve.

Assay [1] in a line: Cell Viability - BJ (AID 421).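 Also: potency is read from the fitted curve at half-maximal effect; cells exposed to compound for 40 hours at 37 °C before readout.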 To be noted: BJ fibroblast viability, qHTS. The method, boiled down: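 Cytotoxicity in human BJ foreskin fibroblasts is scored as loss of cellular ATP after a 40-hour exposure, measured by luciferase luminescence. Controls are DMSO and 100 uM tamoxifen.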
On the technique in general: In qHTS, concentration-response curves come from the screen itself.

The nature of assay [2]: Cell Viability - HepG2 (AID 433).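 Also: potency is read from the fitted curve at half-maximal effect; potency for ATP loss meaning cytotoxicity.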 To be noted: qHTS. The method in brief:
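Read-out is luciferase-based quantitation of cellular ATP as a measure of viable HepG2 cells after 40 h treatment at 37 °C. Signal decrease is scaled between DMSO-only and 100 uM tamoxifen controls, with AC50 fitted by the Hill equation.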

Assay [3] can be described thus: Cell Viability - MRC5 (AID 434).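 Also: potency is read from the fitted curve at half-maximal effect; cells exposed to compound for 40 hours at 37 °C; potency reflects cytotoxicity seen as loss of intracellular ATP.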 To be noted: MRC5 lung fibroblast viability, qHTS. The method in brief: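 Decrease in intracellular ATP, quantified by luciferase light output, reflects compound toxicity toward MRC5 cells exposed for 40 hr in complete culture medium. Concentration-response curves, scaled between DMSO and 100 uM tamoxifen, gave AC50 values.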
Assay [4] concerns the target Cytochrome P450 1A2 (Homo sapiens) (UniProt P05177). As to the kind of experiment: p450-cyp1a2 (AID 410). Also: potency is read from the fitted curve at half-maximal effect. To be noted: recombinant CYP1A2, luciferin-ME demethylation, luminescence; series mostly up to 57 µM. The method, boiled down:
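Luminescent demethylation readout: Luciferin-ME (100uM, equal to Km) turned over by 20nM CYP1A2 for 60 min at room temperature after NADPH regeneration addition, following 10 min compound preincubation. Normalization used 57 uM furafylline as full inhibition.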

The nature of assay [5]: Cell Viability - Jurkat (AID 426;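 active = dose-dependent loss of cell ATP signal giving a full or clear fitted curve, ranked by lower potency value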;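 also: potency is read from the fitted curve at half-maximal effect; cells exposed to compound for 40 hours at 37 °C before ATP read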). To be noted: qHTS. The method in brief:
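Cytotoxicity taken as drop in cellular ATP (CellTiter-Glo luminescence, 20 min room temperature) after 40 hr, 37C treatment of 5000 Jurkat Clone E6-1 cells per well; concentration-response fitted with Hill equation for AC50.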

The nature of assay [6]: Cell Viability - SK-N-SH (AID 435).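 Also: potency is read from the fitted curve at half-maximal effect; compound exposure lasted 40 h at 37 °C.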 To be noted: SK-N-SH neuroblastoma cell viability qHTS. The method in brief:
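Luminescent ATP signal served as the viability read-out after 40 hours of compound treatment of human neuroblastoma SK-N-SH cells. Concentration-response data, scaled between DMSO and 100 uM tamoxifen, gave AC50 values by standard Hill modeling.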

Assay [7] can be described thus: AP1 Signaling Pathway (AID 357; active = well fitted curve in either direction with a large enough effect, not every such curve was filed as active;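 also: ME-180 reporter cells stimulated with EGF at its EC50 level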). To be noted: ME-180 (cervical carcinoma) AP-1-bla reporter, EGF-induced, beta-lactamase ratio, 5 h; series mostly up to 17.2 µM. The method, boiled down:
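Modulation of EGF-driven AP-1 transcription was assessed with a beta-lactamase reporter in ME-180 cells. Compound and EC50 EGF were co-incubated 5 hours at 37 °C before 2.5-hour CCF4 loading at room temperature and dual-emission reading.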

A short description of assay [8]: NFAT Signaling Pathway (AID 444; active = well fitted curve in either direction with a large enough effect, not every such curve was filed as active;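 also: carbachol stimulus at about its EC50 of 1 µM final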). To be noted: Jurkat NFAT-bla M1, carbachol, beta-lactamase ratio, 5 h; series mostly up to 17.2 µM. The method, boiled down: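 Jurkat cells carrying an NFAT-driven β-lactamase reporter and co-transfected muscarinic M1 receptor were treated with compound plus carbachol (1 uM final, an EC50 level) for 5 h at 37 °C. CCF4 loading followed for 1 h at RT; 460/530 nm ratio gave %activity.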

A short description of assay [9]: Cell Viability - Hek293 (AID 427;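 active = compounds whose dose-response curve shows a full or clear partial loss of cell viability, called from curve shape rather than a numeric limit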;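 also: potency is read from the fitted curve at half-maximal effect; cells exposed to compound for 40 hours at 37 °C before reading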). To be noted: qHTS. The method, boiled down: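 qHTS, human embryonic kidney (adenovirus-transformed) cells; 40 hr cpd, 37 °C; CellTiter-Glo ATP luminescence. Norm: DMSO = 0, 100 uM tamoxifen = 100% inhibition. Hill-fit AC50.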

Chain of Cytochrome P450 1A2 (Homo sapiens) (P05177 whole entry, looked up): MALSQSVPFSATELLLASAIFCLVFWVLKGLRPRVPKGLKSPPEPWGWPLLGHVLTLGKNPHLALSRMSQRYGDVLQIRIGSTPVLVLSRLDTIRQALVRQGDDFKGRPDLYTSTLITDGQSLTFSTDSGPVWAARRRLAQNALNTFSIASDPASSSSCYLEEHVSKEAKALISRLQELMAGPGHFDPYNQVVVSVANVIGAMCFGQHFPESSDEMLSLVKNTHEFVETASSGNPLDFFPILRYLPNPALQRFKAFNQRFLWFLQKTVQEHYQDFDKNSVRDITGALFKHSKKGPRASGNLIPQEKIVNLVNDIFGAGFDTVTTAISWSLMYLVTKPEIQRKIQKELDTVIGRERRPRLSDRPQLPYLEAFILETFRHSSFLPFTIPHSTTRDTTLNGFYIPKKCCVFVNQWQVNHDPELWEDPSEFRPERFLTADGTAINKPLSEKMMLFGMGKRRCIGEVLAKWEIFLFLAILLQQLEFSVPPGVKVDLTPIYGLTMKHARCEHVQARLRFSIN

Consider `CC(=O)O[C@]1(C(C)=O)CC[C@H]2[C@@H]3C=C(Cl)C4=CC(=O)[C@@H]5C[C@@H]5[C@]4(C)[C@H]3CC[C@@]21C`, for which the Potency in assay [1], in assay [2] and in assay [3] was greater than 92 µM throughout.
With `COc1ccc(-c2coc3cc(O)ccc3c2=O)cc1`, the Potency in [4] was 0.631 µM (active).
With `CC1=C(/C=C/C(C)=C/C=C/C(C)=C/C(=O)Nc2ccc(O)cc2)C(C)(C)CCC1`, the Potency was 30.8 µM (active) in [1]; 2.16 µM (active) in assay [5]; 34.9 µM (active) in assay [2]; 24.7 µM (active) in [3]; 7.43 µM (active) in assay [6].
Regarding `COc1ccc2c3c1OC1C[C@@H](O)C=C[C@@]31CCN(C)C2` (stereo partly drawn), the outcome in assay [7] and in assay [8] was inactive.
Regarding `CC(C)NCC(O)COc1cccc2[nH]ccc12` (stereo not drawn), the outcome in assay [7] and in assay [8] was inactive.
On to `CCn1cc(C(=O)O)c(=O)c2ccc(C)nc21`, for which the Potency in assay [1], in assay [5], in assay [9], in assay [2], in assay [3] and in [6] was greater than 92 µM each time.
For `O=c1cc(-c2ccc(O)cc2)oc2cc(O)cc(O)c12`, the Potency in [1] and in assay [2] was greater than 92 µM each time.
Regarding `O=c1c(O)c(-c2ccc(O)cc2)oc2cc(O)cc(O)c12`, the Potency in [1], in assay [5], in assay [9], in [2], in assay [3] and in assay [6] was greater than 92 µM throughout.
`NC(N)=Nc1nc(CSCC/C(N)=N/S(N)(=O)=O)cs1`: the result in assay [7] and in [8] was inactive.
For `CC1(C)CCC2=C(O1)c1ccccc1C(=O)C2=O`, the Potency in assay [4] is 3.98 µM (active).
Turning to `O=C(O)c1cc(-c2ccccc2)nc2ccccc12`, the outcome in assay [7] and in assay [8] was inactive.
`O=C1C[C@@H](c2ccc(O)cc2)Oc2cc(O)cc(O)c21`: the outcome in [7] and in [8] was inactive.
`O=C(O)Cc1cccc2ccccc12`: the Potency in [1], in assay [5], in [9], in assay [2], in assay [3] and in [6] was greater than 92 µM each time.
Take `CCCCCCCCCCCC1=C(O)C(=O)C=C(O)C1=O`: in assay [4], the Potency entry is “inactive”.
On to `CC(C)(C)c1ccc(C(O)CCCN2CCC(C(O)(c3ccccc3)c3ccccc3)CC2)cc1` (stereo not drawn), for which the result in [7] and in [8] was inactive.
